Results reported in PubChem BioAssay AID1508637 (National Center for Advancing Translational Sciences (NCATS), 2021).
Records with an inconclusive call do not appear. Activity calls are given as the source filed them. Calls follow the shape of the dose curve; as a rule, active = well fitted inhibition curve with a large enough effect; inconclusive = small, poorly fitted or top-dose-only effect; inactive = flat fitted curve, though single readings scatter. Starred links: 1 amine or outer side, 2 acyl side, 3 side chain; linkers in the order of their positions; H or OH if unused. Non-standard residues stand in square brackets, D forms with d. Residues, ends and D or L forms follow the SMILES beside them. X1 = O=C([C@@H](CC(O)CCl)O[*:1])[*:2]; aIle = CC[C@@H](C)[C@H](N)C(=O)O; NMeV = CN[C@H](C(=O)O)C(C)C; NMeA = CN[C@@H](C)C(=O)O; βAla = NCCC(=O)O

Assay: qHTS for characterization and localization of zebrafish homologs of the human ABCB1 multidrug transporter: empty vector transfected cells
Details: empty vector transfected control cells, CellTiter-Glo luminescence viability, 72 h
From the text: The zebrafish has emerged as a potential model to study the blood-brain barrier (BBB) given its similarities with mammalian systems. However, little information has been available with regard to homologous ATP-binding cassette transporters expressed at the zebrafish BBB. Two transporters that are highly expressed at the human BBB are P-glycoprotein (P-gp, encoded by the ABCB1 gene) and ABCG2 (encoded by the ABCG2 gene). In this study, we focus on characterization of P-gp homologs in the zebrafish, which has two genes that are homologous to human ABCB1 - abcb4 and abcb5. We generated stably-transfected cell lines to determine their substrate specificities. […] Zebrafish abcb4 also colocalized with claudin 5 expression in brain endothelial cells.
A high-throughput screen was performed as previously described on empty vector transfected cells, P-gp-overexpressing MDR-19 cells and cells transfected with full-length zebrafish abcb4 (ZF Abcb4) or abcb5 (ZF Abcb5). Briefly, cells were plated into 1536-well plates at a density of 500 cells/well in 5 uL media. P-gp substrate compounds (approximately 90) selected from our previous study were then added at varying concentrations using a 1536-head pin tool (Kalypsis, San Diego, CA) and plates were incubated at 37C in 5% CO2 for 72 h. CellTiter-Glo reagent (Promega) was dispensed into the wells, incubated for 5 min and luminescence was read on a ViewLux instrument (Perkin-Elmer).
Cytotoxic compounds were defined as those that yielded a curve class of -1.1, -1.2, -2.1, -2.2, -2.3, or -2.4, a maximum response of >50% and an AC50 of < 10 uM. All compounds from screening analysis were tested in Vector (empty vector control), MDR-19 (P-gp overexpressing), zebrafish abcb4 (ZF Abcb4) and abcb5 (ZF Abcb5) expression cell lines.
1. Tobie D Lee, Olivia W Lee, Kyle R Brimacombe, Lu Chen, Rajarshi Guha, Sabrina Lusvarghi, Bethilehem G Tebase, Carleen Klumpp-Thomas, Robert W Robey, Suresh V Ambudkar, Min Shen, Michael M Gottesman, Matthew D Hall. A High-Throughput Screen of a Library of Therapeutics Identifies Cytotoxic Substrates of P-glycoprotein. […]

| Compound | Potency |
| --- | --- |
| C=CCON=C(C[C@H]1O[C@@H]2O[C@]3(C)CC[C@@H]4[C@H](C)CC[C@@H]([C@H]1C)[C@@]24OO3)[C@H]1O[C@@H]2O[C@]3(C)CC[C@H]4[C@H](C)CC[C@@H]([C@@H]1C)[C@@]24OO3 | 187 nM (active) |
| C[C@@H]1[C@@H](CC(C[C@H]2O[C@@H]3O[C@]4(C)CC[C@@H]5[C@H](C)CC[C@@H]([C@H]2C)[C@@]35OO4)C[S+](=O)([O-])c2ccc(COC(=O)N(C)C)cc2)O[C@@H]2O[C@]3(C)CC[C@H]4[C@H](C)CC[C@@H]1[C@@]24OO3 (stereo partly drawn) | 264 nM (active) |
| CC[C@@H](C)[C@@H]1NC(=O)[C@@H]2CCCN2C(=O)[C@@H](CC(O)CCl)OC(=O)CCNC(=O)[C@H](C)N(C)C(=O)[C@H](C(C)C)N(C)C1=O (stereo partly drawn) (cyclo([NMeA][βAla][X1]P[aIle][NMeV])) | 1390 nM (active) |
